# Measurements as given in article PMC7862700, “An all-to-all approach to the identification of sequence-specific readers for epigenetic DNA modifications on cytosine”.
# Tests used:
# Experiment in all cases: DAPPL (digital affinity profiling via proximity ligation, sequencing); 10 mM Tris-HCl pH 7.5, 50 mM NaCl, 1 mM DTT, 4% glycerol, room temperature, 30 min; GST-TFs on glutathione beads, 16-mer random dsDNA library, 0.1% formaldehyde crosslink after washing; high values mean tight binding
# Details in all cases: protein: recombinant; tags: N-terminal GST; dsDNA, one strand shown
# [1] = molecular target: T1, FEV (Homo sapiens, UniProt Q99581 1-238)
# T1 sequence: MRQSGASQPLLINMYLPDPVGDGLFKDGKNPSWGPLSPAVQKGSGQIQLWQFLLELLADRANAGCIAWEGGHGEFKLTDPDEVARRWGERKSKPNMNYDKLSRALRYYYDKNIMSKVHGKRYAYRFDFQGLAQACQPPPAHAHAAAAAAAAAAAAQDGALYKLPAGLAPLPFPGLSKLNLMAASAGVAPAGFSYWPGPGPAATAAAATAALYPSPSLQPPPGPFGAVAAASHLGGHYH
# Procedure, shortened: (§1)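 In yeast, human transcription factors were expressed with a GST fusion, then pulled down on glutathione beads and given DNA barcodes. Pooled with a tag-only sample, they were exposed to 200 nmole of a 16-mer random double-stranded DNA library (Tris/NaCl/DTT/glycerol buffer, room temperature, 30 min), washed, crosslinked with 0.1% formaldehyde, proximity-ligated using BsaI/T4 ligase for 1 h at 37 °C, PCR-amplified and read on an Illumina NextSeq500. Each hexamer's frequency of reads for a factor, divided by the matching frequency for the tag-only sample, gives the binding signal.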
# [2] = molecular target: ETV5 (Homo sapiens, UniProt P41161 1-510)
# ETV5, sequence (P41161 whole entry): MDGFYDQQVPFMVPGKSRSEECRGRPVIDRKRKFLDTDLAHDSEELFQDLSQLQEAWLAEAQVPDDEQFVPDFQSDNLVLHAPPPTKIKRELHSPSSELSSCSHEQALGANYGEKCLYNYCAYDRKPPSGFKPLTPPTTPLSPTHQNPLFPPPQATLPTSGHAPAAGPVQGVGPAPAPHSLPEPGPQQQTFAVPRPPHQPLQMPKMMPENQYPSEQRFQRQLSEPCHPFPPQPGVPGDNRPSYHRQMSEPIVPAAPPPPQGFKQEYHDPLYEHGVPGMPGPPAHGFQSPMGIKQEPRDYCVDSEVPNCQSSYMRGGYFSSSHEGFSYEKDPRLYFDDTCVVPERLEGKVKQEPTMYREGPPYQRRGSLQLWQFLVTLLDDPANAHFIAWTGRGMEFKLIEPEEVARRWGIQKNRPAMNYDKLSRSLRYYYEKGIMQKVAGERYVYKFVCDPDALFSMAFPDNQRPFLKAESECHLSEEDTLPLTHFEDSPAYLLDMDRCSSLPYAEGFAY
# Procedure, shortened: as §1
# [3] = molecular target: T2, SPIC (Homo sapiens, UniProt Q8N5J4 1-248)
# T2 sequence: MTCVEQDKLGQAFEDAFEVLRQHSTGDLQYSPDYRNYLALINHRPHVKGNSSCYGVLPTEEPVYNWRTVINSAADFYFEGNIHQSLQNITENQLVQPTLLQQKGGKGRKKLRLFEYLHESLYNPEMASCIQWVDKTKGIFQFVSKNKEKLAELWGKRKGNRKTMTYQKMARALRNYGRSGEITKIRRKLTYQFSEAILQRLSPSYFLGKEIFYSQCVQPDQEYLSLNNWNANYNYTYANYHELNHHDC
# Procedure, shortened: as §1
# [4] = molecular target: ELF4 (Homo sapiens, UniProt Q99607 1-663)
# ELF4, sequence (Q99607 whole entry): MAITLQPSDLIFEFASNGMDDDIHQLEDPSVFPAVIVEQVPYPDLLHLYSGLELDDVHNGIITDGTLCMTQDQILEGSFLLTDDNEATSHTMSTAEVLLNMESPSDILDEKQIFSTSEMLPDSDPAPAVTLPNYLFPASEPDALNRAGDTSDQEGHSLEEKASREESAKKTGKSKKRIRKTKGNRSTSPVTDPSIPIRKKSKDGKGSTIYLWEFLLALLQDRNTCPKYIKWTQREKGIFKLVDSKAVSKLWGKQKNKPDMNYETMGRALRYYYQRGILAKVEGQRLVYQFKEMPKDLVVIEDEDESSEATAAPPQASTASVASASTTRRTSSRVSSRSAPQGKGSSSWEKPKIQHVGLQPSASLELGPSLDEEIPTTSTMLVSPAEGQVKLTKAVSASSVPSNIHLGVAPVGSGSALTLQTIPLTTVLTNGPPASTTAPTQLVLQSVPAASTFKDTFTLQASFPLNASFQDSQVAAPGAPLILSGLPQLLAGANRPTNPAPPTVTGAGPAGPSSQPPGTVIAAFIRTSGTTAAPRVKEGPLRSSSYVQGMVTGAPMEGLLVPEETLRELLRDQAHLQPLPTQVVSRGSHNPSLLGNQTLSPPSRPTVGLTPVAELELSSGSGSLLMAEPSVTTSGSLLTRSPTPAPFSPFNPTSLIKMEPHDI
# Procedure, shortened: as §1
# [5] = molecular target: T3, ELK4 (Homo sapiens, UniProt P28324-2 1-405)
# T3 sequence: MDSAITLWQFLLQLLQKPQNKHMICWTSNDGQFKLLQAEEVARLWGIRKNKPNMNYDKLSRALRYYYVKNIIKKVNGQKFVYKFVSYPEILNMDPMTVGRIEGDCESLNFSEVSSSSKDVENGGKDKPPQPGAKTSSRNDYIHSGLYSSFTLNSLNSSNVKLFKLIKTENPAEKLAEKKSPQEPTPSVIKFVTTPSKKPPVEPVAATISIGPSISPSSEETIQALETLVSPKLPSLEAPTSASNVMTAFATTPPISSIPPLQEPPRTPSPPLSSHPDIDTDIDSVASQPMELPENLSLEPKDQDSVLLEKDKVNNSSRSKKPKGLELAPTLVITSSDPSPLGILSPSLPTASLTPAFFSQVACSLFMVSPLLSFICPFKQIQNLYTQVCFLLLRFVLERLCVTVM
# Procedure, shortened: as §1
# [6] = molecular target: T4, ETV2 (Homo sapiens, UniProt O00321 1-342)
# T4 sequence: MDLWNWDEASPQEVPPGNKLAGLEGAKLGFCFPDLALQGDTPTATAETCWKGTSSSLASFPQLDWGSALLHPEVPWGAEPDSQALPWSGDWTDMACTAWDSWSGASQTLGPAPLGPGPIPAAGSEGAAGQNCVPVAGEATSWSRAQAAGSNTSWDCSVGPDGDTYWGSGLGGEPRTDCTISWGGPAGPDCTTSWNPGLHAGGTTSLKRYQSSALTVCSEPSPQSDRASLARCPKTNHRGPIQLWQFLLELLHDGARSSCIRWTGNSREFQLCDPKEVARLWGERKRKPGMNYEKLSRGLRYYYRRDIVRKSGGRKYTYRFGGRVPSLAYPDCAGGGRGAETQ
# Procedure, shortened: as §1
# [7] = molecular target: T5, ERF (Homo sapiens, UniProt P50548 1-548)
# T5 sequence: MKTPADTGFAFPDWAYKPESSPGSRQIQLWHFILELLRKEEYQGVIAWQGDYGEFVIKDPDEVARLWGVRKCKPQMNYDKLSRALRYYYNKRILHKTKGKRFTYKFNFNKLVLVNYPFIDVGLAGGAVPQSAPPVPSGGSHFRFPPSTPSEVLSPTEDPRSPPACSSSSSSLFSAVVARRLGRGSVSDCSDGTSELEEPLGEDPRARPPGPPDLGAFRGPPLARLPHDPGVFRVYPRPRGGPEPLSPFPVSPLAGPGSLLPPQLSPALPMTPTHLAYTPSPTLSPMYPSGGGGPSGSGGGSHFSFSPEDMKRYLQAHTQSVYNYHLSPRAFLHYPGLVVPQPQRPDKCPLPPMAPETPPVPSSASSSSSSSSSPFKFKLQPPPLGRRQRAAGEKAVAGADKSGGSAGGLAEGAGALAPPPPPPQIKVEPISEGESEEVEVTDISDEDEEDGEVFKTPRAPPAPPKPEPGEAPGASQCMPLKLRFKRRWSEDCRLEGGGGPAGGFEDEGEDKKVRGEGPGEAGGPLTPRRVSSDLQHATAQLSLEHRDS
# Procedure, shortened: as §1
# [8] = molecular target: T6, ETS2 (Homo sapiens, UniProt P15036 1-469)
# T6 sequence: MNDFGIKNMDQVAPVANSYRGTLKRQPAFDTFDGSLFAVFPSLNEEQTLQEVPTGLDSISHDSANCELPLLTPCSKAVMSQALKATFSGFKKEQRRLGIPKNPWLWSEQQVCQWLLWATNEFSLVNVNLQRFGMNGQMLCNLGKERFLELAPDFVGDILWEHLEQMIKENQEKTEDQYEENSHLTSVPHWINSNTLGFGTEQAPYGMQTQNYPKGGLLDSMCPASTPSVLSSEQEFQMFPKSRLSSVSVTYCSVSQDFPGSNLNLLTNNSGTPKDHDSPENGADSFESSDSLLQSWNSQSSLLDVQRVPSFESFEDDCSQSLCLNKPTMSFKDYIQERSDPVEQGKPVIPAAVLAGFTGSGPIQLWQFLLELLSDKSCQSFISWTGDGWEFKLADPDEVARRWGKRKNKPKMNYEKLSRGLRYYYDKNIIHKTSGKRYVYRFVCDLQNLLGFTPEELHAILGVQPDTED
# Procedure, shortened: as §1
# [9] = molecular target: T7, ELF5 (Homo sapiens, UniProt Q9UKW6-2 1-255)
# T7 sequence: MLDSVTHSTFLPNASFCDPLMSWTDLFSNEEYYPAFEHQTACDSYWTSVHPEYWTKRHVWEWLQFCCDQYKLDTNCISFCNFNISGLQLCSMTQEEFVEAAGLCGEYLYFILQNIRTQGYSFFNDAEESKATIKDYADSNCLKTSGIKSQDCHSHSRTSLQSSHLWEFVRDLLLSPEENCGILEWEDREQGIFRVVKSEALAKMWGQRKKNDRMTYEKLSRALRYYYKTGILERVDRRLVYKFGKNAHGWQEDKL
# Procedure, shortened: as §1
# [10] = molecular target: T8, ETV3 (Homo sapiens, UniProt P41162-2 1-143)
# T8 sequence: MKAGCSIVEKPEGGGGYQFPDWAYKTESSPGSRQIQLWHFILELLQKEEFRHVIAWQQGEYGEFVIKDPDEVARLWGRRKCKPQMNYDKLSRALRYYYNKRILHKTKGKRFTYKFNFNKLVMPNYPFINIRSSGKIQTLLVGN
# Procedure, shortened: as §1
sequence,measurement,setting,value
GCCCAT,binding signal,[1],"1.09 fold enrichment (6-mer frequency, TF over GST control)"
same,binding signal,[2],"1.03 fold enrichment (6-mer frequency, TF over GST control)"
same,binding signal,[3],"1.12 fold enrichment (6-mer frequency, TF over GST control)"
same,binding signal,[4],"1.07 fold enrichment (6-mer frequency, TF over GST control)"
same,binding signal,[5],"1.23 fold enrichment (6-mer frequency, TF over GST control)"
same,binding signal,[6],"1.01 fold enrichment (6-mer frequency, TF over GST control)"
same,binding signal,[7],"1.05 fold enrichment (6-mer frequency, TF over GST control)"
same,binding signal,[8],"1 fold enrichment (6-mer frequency, TF over GST control)"
same,binding signal,[9],"1.01 fold enrichment (6-mer frequency, TF over GST control)"
same,binding signal,[10],"1.01 fold enrichment (6-mer frequency, TF over GST control)"
